High-throughput results from PubChem.
Pf Dd2 growth: P. falciparum Dd2 growth inhibitors, primary screen, SYBR Green fluorescence, single dose replicates. 72 h; hits give low values. activity change, % at 10 µM. 94,000 compounds, 2.3% hits; in the data active = activity change below about -80%; inconclusive = no clear call, values can overlap the other calls
T cruzi growth-1: T. cruzi intracellular proliferation inhibitors, primary screen, cell-based, beta-gal Tulahuen parasites, NIH3T3 host, luminescence; T. cruzi beta-gal in NIH3T3, GalScreen luminescence, 90 h; inhibition, % at 8.34 µM; 77,000 compounds, 5.9% hits;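 active = mean inhibition above about 93%, with at least 55% of replicates each passing it, limit read from the data, passing the limit was not always enough; inconclusive = only one of those two conditions holds; inactive = neither condition holds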
C diff HTS: C. difficile growth inhibitors, primary screen, HTS. growth activity, negative = inhibition, % at 16 µg/mL (by protocol). Clostridium difficile clinical isolate growth, OD600, 24 h; hits give low values. 86,000 compounds, 0.25% hits;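 active = mean growth activity at or below -80% and every replicate also at or below -80%; inconclusive = mean at or below -80% but some replicate above -80%; inactive = mean growth activity above -80%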;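 also: 0% = DMSO wells and -100% = levofloxacin 16 µg/mL wells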
T cruzi growth-2: T. cruzi intracellular proliferation inhibitors, confirmation, cell-based, NIH3T3 host, beta-gal parasite, luminescence, cherry-pick. shares compounds with T cruzi growth-1. T. cruzi beta-gal in NIH3T3, GalScreen luminescence, 90 h. 5,600 compounds, 72% hits. AID 651739, 2012. inhibition, % at 8.35 µM;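 active = mean replicate inhibition above about 95% and at least 55% of replicates individually reaching it, limit read from the data; inconclusive = only one of the two criteria is met; inactive = neither criterion is met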
T cruzi growth-3: inhibitors of intracellular T. cruzi replication, confirmation, NIH3T3 host cells, beta-gal parasites, cherry-pick, set 2; shares compounds with T cruzi growth-1; T. cruzi beta-gal in NIH3T3, GalScreen luminescence, 90 h; inhibition, % at 2.09 µM; 5,600 compounds, 21% hits; AID 651740, 2012;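 active = mean inhibition above about 95%, with at least 55% of replicates also reaching it, limit read from the data; inconclusive = meets just one of the two conditions; inactive = meets neither condition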;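 also: plate controls were neutral control median for no effect and positive control median for full effect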
NIH3T3 tox: cytotoxicity in mouse NIH/3T3 fibroblasts, confirmation, cytotoxicity control for T. cruzi proliferation inhibitor project, cell-based, cherry-pick, single point. shares compounds with T cruzi growth-1. NIH/3T3 viability, CellTiter-Glo ATP luminescence, 90 h. cytotoxicity (signal decrease), % at 8.35 µM. 5,600 compounds, 14% hits. AID 651742, 2012;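 active = mean signal decrease across replicates above about 35% based on untreated-well scatter, with enough replicates individually passing, limit read from the data; inconclusive = no rule stated though some were filed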;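 also: 0% = median of neutral control wells and 100% = median of positive control wells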
3T3 cytotox 2: NIH/3T3 fibroblast cytotoxicity, confirmation, cytotoxicity control, cell-based, cherry-pick, single point, set 2 | 5,600 compounds, 56% hits | NIH/3T3 viability, CellTiter-Glo ATP luminescence, 90 h | shares compounds with T cruzi growth-1 | AID 651744, 2012 | inhibition, % at 24.9 µM;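 active = mean loss of cell viability signal at or above a set limit, and enough replicates individually reaching it; inconclusive = meets only the mean limit or only the replicate share; inactive = meets neither condition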;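 also: 0% = median of neutral control wells and 100% = median of positive control wells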
* = called active by the depositor; ? = inconclusive; / = no result given. Rows were chosen to be rich in hits. Some 6.8% of all compounds tested hit in one or more screens of this group.

SMILES	Pf Dd2 growth	T cruzi growth-1	C diff HTS	T cruzi growth-2	T cruzi growth-3	NIH3T3 tox	3T3 cytotox 2
Cc1cccc(S(=O)(=O)N2CCCCN3[C@H](CO)[C@@H](c4ccc(-c5ccccc5)cc4)[C@H]3C2)c1	-8	58	51	/	/	/	/
C[C@H]1CCCCO[C@@H](CN(C)C(=O)Nc2ccc(F)cc2)[C@@H](C)CN([C@@H](C)CO)C(=O)c2cc(NC(=O)Nc3ccccc3)ccc2O1	-4	77	-3	/	/	/	/
CC(C)NC(=O)Nc1ccc2c(c1)C(=O)N([C@H](C)CO)C[C@@H](C)[C@@H](CN(C)C(=O)Nc1ccc(C(F)(F)F)cc1)OCCCC[C@@H](C)O2	-73	105*	45	104*	92	12	20
C[C@@H]1CN([C@H](C)CO)S(=O)(=O)c2ccc(C#CC3CC3)cc2O[C@@H]1CN(C)C(=O)C1CCCCC1	-28	89	4	/	/	/	/
C[C@@H]1CN([C@@H](C)CO)S(=O)(=O)c2ccc(-c3cccnc3)cc2O[C@@H]1CN(C)C	24	?	-1	97*	92	8	10
C[C@@H]1CCCCO[C@H](CN(C)Cc2ccc(Cl)c(Cl)c2)[C@@H](C)CN([C@@H](C)CO)C(=O)c2cc(NC(=O)Nc3ccc(F)cc3)ccc2O1	-80	101*	/	91	112*	-8	33*
C[C@H]1CN([C@@H](C)CO)S(=O)(=O)c2ccc(-c3ccncc3)cc2O[C@@H]1CN(C)Cc1cncnc1	0	108*	1	103*	94	-2	17
C[C@H]1CN([C@@H](C)CO)C(=O)c2cc(C#CC3CC3)cnc2O[C@H]1CN(C)C(=O)c1ccccc1	10	-2	0	/	/	/	/
C[C@H](CO)N1C[C@H](C)[C@H](CN(C)Cc2ccncc2)Oc2c(NC(=O)Nc3ccc(C(F)(F)F)cc3)cccc2C1=O	-3	/	10	/	/	/	/
O=C(NCC[C@@H]1CC[C@H](NS(=O)(=O)c2ccc(Oc3ccccc3)cc2)[C@H](CO)O1)C1CC1	-12	-112	-7	/	/	/	/
COc1ccc2c3c(n(C)c2c1)[C@H](CO)N(Cc1ccccc1)CC31CN(C(=O)Nc2cccc(F)c2)C1	-48	/	1	/	/	/	/
COCC(=O)NC[C@@H]1[C@H](c2ccc(C3=CCCC3)cc2)[C@@H](CO)N1C(C)=O	10	108*	-10	-26	-22	-2	-2
CC(=O)N(C)C[C@@H]1Oc2cc(-c3ccccc3)ccc2S(=O)(=O)N([C@@H](C)CO)C[C@H]1C	12	8	4	/	/	/	/
C/C=C/c1ccc2c(c1)O[C@@H](CN(C)C(=O)c1cnccn1)[C@@H](C)CN([C@@H](C)CO)S2(=O)=O	-20	/	1	/	/	/	/
O=C(Nc1ccc2c(c1)OCO2)N1[C@@H]2CNC[C@H]1C2c1ccc(/C=C/c2ccccc2)cc1 (stereo not given in full)	-70	/	34	/	/	/	/
CCNC(=O)C[C@H]1CC[C@H]2[C@@H](COC[C@@H](O)CN2Cc2ccccc2F)O1	-4	-39	/	/	/	/	/
CN1c2ccc(Br)cc2[C@@H]2[C@@H](CCN2S(=O)(=O)c2ccc(F)cc2)[C@H]1CO	26	47	-1	/	/	/	/
C[C@@H]1CN([C@H](C)CO)C(=O)c2cc(NC(=O)NC3CCCCC3)ccc2O[C@H]1CN(C)C	9	65	0	/	/	/	/
C[C@H](CO)N1C[C@H](C)[C@@H](CN(C)Cc2ccccc2)Oc2cc(-c3ccncc3)ccc2S1(=O)=O	-69	117*	-2	99*	103*	71*	76*
C[C@H](CO)N1C[C@H](C)[C@H](CN(C)Cc2ccc(Oc3ccccc3)cc2)OCc2ccccc2-c2c(n(C)c3ccccc23)C1=O	-71	/	6	/	/	/	/
N#C[C@H]1[C@@H](c2ccc(-c3ccc(F)cc3)cc2)[C@H](CO)N1c1nc(-c2ccccc2)cs1	26	83	7	/	/	/	/
COc1cccc(-c2ccc([C@H]3[C@@H](CO)N4C(=O)CN(C(=O)C5CCOCC5)C[C@H]34)cc2)c1	-58	/	2	/	/	/	/
C[C@H]1CN([C@@H](C)CO)C(=O)c2cc(NS(C)(=O)=O)ccc2O[C@H]1CN(C)Cc1ccc(Cl)c(Cl)c1	9	46	-2	/	/	/	/
C[C@@H]1CN([C@H](C)CO)S(=O)(=O)c2ccc(-c3ccccc3)cc2O[C@@H]1CN(C)C(=O)C1CCC1	10	89	/	/	/	/	/
COc1ccccc1NC(=O)N1CCCCN2[C@H](CO)[C@H](c3ccc(-c4ccccc4)cc3)[C@H]2C1	-53	108*	60	108*	74	23	105*
SMILES	Pf Dd2 growth	T cruzi growth-1	C diff HTS	T cruzi growth-2	T cruzi growth-3	NIH3T3 tox	3T3 cytotox 2
C[C@H]1CN([C@@H](C)CO)C(=O)c2cccc(NC(=O)Nc3ccc(C(F)(F)F)cc3)c2O[C@@H]1CN(C)S(=O)(=O)c1ccc(F)cc1	-17	90	-2	/	/	/	/
O=C(Nc1ccc(C(F)(F)F)cc1)N[C@@H]1CC[C@@H](CCNC(=O)c2ccccc2F)O[C@@H]1CO	-28	13	2	/	/	/	/
C[C@@H]1CCCCO[C@@H](CN(C)S(=O)(=O)c2cccs2)[C@H](C)CN([C@H](C)CO)C(=O)c2cc(NC(=O)NC3CCCCC3)ccc2O1	?	118*	15	106*	36	2	-3
O=C(Nc1ccccc1)N1CCCCN2[C@@H](CO)[C@H](c3ccc(C#CC4CC4)cc3)[C@@H]2C1	-18	108*	22	89	70	?	103*
C[C@@H]1CCCCO[C@@H](CN(C)Cc2ccc(C(F)(F)F)cc2)[C@H](C)CN([C@@H](C)CO)C(=O)c2cc(NC(=O)Nc3ccc(C(F)(F)F)cc3)ccc2O1	-65	?	19	102*	117*	25	-1
C[C@H](NC(=O)C[C@@H]1C[C@@H]2c3cc(NS(=O)(=O)c4ccc(F)cc4)ccc3O[C@@H]2[C@H](CO)O1)c1ccccc1	-17	88	-7	/	/	/	/
COCC#Cc1ccc([C@@H]2[C@H]3CN(C(=O)COC)CCCCN3[C@H]2CO)cc1	55	25	-11	/	/	/	/
C[C@@H]1CN([C@H](C)CO)S(=O)(=O)c2ccc(C#Cc3ccncc3)cc2O[C@H]1CN(C)C(=O)C1CCOCC1	-5	/	6	/	/	/	/
